RORgamma inh: blocks mouse ROR gamma transcriptional activity; Drosophila S2 Gal4-RORgamma UAS-luciferase reporter, 20 h; Potency, µM (series often up to 53.6 µM), inactives show at the top dose activity change, negative = inhibition, actives largely listed as inhibitors; actives 5.4% (n = 310,000); AID 2551; also: % is scaled to controls: 0 for no effect and ±100 for the full control effect; nearly all actives have a fitted effect of over 60% in size
Target sequence (P51450 whole entry, looked up, the tested form may be a part): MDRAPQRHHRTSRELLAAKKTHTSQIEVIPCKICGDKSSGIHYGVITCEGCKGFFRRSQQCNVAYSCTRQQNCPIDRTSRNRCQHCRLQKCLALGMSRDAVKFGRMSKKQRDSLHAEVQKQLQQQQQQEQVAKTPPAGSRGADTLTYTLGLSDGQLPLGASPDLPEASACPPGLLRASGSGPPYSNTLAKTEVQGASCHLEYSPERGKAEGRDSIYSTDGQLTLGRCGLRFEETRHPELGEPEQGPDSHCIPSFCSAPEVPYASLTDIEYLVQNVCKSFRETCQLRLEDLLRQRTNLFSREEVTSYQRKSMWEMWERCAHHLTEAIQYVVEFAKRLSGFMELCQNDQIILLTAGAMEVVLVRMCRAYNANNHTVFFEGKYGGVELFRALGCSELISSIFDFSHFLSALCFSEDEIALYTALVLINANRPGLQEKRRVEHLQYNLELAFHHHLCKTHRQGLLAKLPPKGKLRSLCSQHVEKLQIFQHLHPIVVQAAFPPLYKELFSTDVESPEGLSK
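Drosophila S2 cells stably expressing Gal4-DBD/mouse RORγ fusion under metallothionein promoter plus UAS-luciferase; compound 1 h, then 700 uM CuSO4 induction for 20 h at ambient temperature; inhibition read as reduced luminescence.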
Sfp inh: Sfp phosphopantetheinyl transferase inhibition; Q9F4F7; Biochemical Sfp PPTase activity, qHTS; Potency, µM, for inactives: largest response in the series, negative = inhibition, actives largely listed as inhibitors; actives 3.5% (n = 310,000); AID 1490;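 also: the enzyme is Sfp with the accession as filed and its product quenches rhodamine fluorescence; 0% = enzyme reaction without inhibitor and -100% = no enzyme wells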
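Reaction rates are the 30-min fluorescence difference (ex 525, em 598 nm) in wells containing 15 nM Sfp, 5 uM rhodamine-CoA and 12.5 uM BHQ-2-YbbR at pH 7.6 with 10 mM MgCl2.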
Epigenetic derep: regulators of epigenetic silencing causing reporter derepression in mouse cells. murine LDR cells, GFP reporter derepression, 30 h. Potency, µM (series often up to 53.9 µM), inactives show top-dose GFP activation, actives largely listed as activators. actives 0.2% (n = 280,000); also: % of control where 0% means no effect; nearly all actives have a fitted effect of over 60% in size
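Reporter derepression read as number of fluorescent GFP-positive objects, 20-120 um in size, counted by laser-scanning cytometer. Mouse LDR line with an epigenetically silenced CMV-GFP locus; compound incubation 30 h, 37 C.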
ClpP mod: qHTS Assay for Activators of ClpP | ATP-dependent Clp protease proteolytic subunit (Bacillus subtilis (strain 168)), P80244 | purified B. subtilis ClpP, FRET peptide cleavage, 20 min | Potency, µM (doses to about 57.5 µM), inactives show at the highest dose activity change, negative = active | actives 1.9% (n = 340,000); active = well fitted falling curve with a large enough effect; inconclusive = small, poorly fitted or top-dose-only effect; inactive = no such curve, though single readings can be large or run the other way; also: the source files actives as falling curves though it sought activators and does not explain the sign; nearly all actives have a fitted effect of over 65% in size
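Buffer: 100 mM Tris/HCl pH8, 100 mM KCl, 0.05% low protease BSA, 2.5% glycerol, 0.01% Tween-20. ClpP 10 microg/mL final; 20 min RT; delta FRET normalized to ADEP and DMSO controls.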
PINK1 expr mod: changes PINK1 expression. PINK1 immunofluorescence, high-content cytometry, 24 h. Potency, µM (highest dose often 76.6 µM), inactives show top-dose activation (PINK1 increase), actives largely listed as activators. actives 0.2% (n = 410,000). AID 624263; active = well fitted activation curve with a large enough effect; inconclusive = small, poorly fitted or top-dose-only effect; cell line not stated here; also: % of control where 0% means no effect; nearly all actives have a fitted effect of over 65% in size
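Decision-based qHTS: stable cells, 24 h exposure to five compound concentrations, CCCP as control. Fixed cells stained for PINK1 plus nuclear, mitochondrial and cell markers, cytometer read.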
Gal4-VP16 FLuc: Gal4-VP16 reporter inhibition counter-screen; AID 2546; Potency, µM (series often up to 53.6 µM), for the others: at the top dose activity, negative = inhibition, hits mostly inhibitors; Drosophila S2 Gal4-VP16 UAS-luciferase, luminescence, 20 h; actives 3.5% (n = 310,000);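 also: Gal4-VP16 expression switched on by copper sulfate through the metallothionein promoter; % is scaled to controls: 0 for no effect and ±100 for the full control effect; nearly all actives have a fitted effect of over 50% in size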
Numbers without * were called inactive; ? = inconclusive; / = no result given; [ ] = another dose, or the depositor's remark. A selection: hits, their analogues and other compounds. The true share with any hit is near 8.1%. Unless noted, calls follow the shape of the dose curve; as a rule, active = well fitted curve in the direction sought with a large enough effect; inconclusive = small, poorly fitted or top-dose-only effect, or another doubt; inactive = no such curve, though single readings can be large; an effect the other way counts as inactive or inconclusive. Potency is read from the fitted curve at half-maximal effect.

SMILES | RORgamma inh | Sfp inh | Epigenetic derep | ClpP mod | PINK1 expr mod | Gal4-VP16 FLuc
O=C(COc1ccccc1C(=O)Nc1ccccc1)Nc1ccccc1F | / | / | / | 1% | 1% | /
O=C(CSc1oc(-c2ccco2)nc1S(=O)(=O)c1ccc(Cl)cc1)c1ccc(Cl)cc1 | / | / | 2% | 0% | -1% | /
CC(C)Oc1ccc(C(=O)/C=C2/C(=O)Nc3ccccc32)cc1 | 10µM* | -21% | / | 1% | 0% | ?
CC1=NN(c2nc(-c3ccccc3)cs2)C(=O)C1N=Nc1ccccc1 (stereo not drawn) | 7.1µM* | -3% | 0% | / | 6% | -2%
CC/C(Cc1ccccc1)=N\NC(=O)c1cc([N+](=O)[O-])cc([N+](=O)[O-])c1 | 7.9µM* | -7% | -6% | 0% | 2% | -14%
NC(=S)N/N=C/c1cn(-c2ccccc2)nc1-c1cccnc1 | 6.3µM* | -3% | ? | -2% | 5% | 8.9µM*
O=[N+]([O-])c1ccc(Nc2ccccc2)c2nonc12 | 23% | -8% | / | 0% | 21% | -9%
Cc1cc(C)c2c(=O)cc(C(=O)NCCc3ccc(S(N)(=O)=O)cc3)oc2c1 | / | / | 0% | -20% | 7% | /
S=C(Nc1ccc(Cl)cc1)NN1CCOCC1 | 11µM* | 1% | -1% | -9% | 0% | ?
Cc1ccc2oc(-c3cccc(NC(=O)c4sc5c([N+](=O)[O-])cccc5c4Cl)c3)nc2c1 | / | / | 1% | -1% | -1% | /
O=C(c1ccc(S(=O)(=O)Nc2ccc(F)cc2)cc1)N1CCN(C(=O)c2ccco2)CC1 | -28% | -1% | 1% | 2% | -1% | 20µM*
CCN(CC)C(=O)c1[nH]cnc1C(=O)N[C@@H](Cc1ccccc1)C(=O)OC(C)(C)C | 10µM* | 11% | / | 0% | 1% | ?
NC(=S)n1[nH]c(-c2ccc([N+](=O)[O-])cc2)c(N=Nc2cccc(Cl)c2)c1=O | 0.4µM* | -13% | -1% | / | 13µM* | 7.1µM*
CC(C)CC(=O)NC(=S)NNC(=O)c1ccc([N+](=O)[O-])cc1 | 4µM* | -27% | 0% | 1% | -2% | 5.6µM*
CCOC(=O)c1[nH]c(C)c(CCC(=O)NCc2ccc(OCC)cc2)c1C | / | / | 0% | -4% | -1% | /
CCCCCCC(=O)Nc1c2c(nc3ccccc13)N(C)CC2 | -4% | 10% | 0% | 28µM* | -2% | 5%
S=c1[nH]nc(Cc2cccc3ccccc23)n1-c1ccccc1 | 3.2µM* | 18% | 0% | -3% | -1% | 7.1µM*
O=C(/C=C/c1c(F)cccc1Cl)N1CCc2ccccc2C1 | 0.4µM* | 4% | / | / | 4% | 2%
O=C(O)c1ccc(NC(=S)NC(=O)c2cccnc2)cc1 | ? | -27% | / | / | -1% | -23%
O=C(N/N=C/C=C\c1cccc([N+](=O)[O-])c1)c1cccnc1 | 6.3µM* | -1% | -1% | 0% | 0% | ?
Cc1cc(Cl)ccc1NC(=S)NCc1ccccc1Cl | 5µM* | -26% | 2% | 1% | ? | 4µM*
CN(C)c1ccc(CN(CC2CCCO2)C(=O)COc2ccccc2Cl)cc1 (stereo not drawn) | / | / | -1% | -1% | 0% | /
Cc1cc(C(=O)c2ccccc2)c(NC(=O)CN2CCOCC2)s1 | -1% | 17% | 0% | 1% | 7% | -8%
COc1cc(Nc2c3c(nc4ccccc24)CCCC3)cc(OC)c1OC | 11µM* | 6% | 0% | / | ? | 9%
COc1ccc(-c2nc(-c3cccc(C)c3)no2)cc1OC | ? | -11% | -1% | 25µM* | 8%[38.3 µM] | ?
Cc1cc(C)cc(NC(=O)C(=O)NCC(c2ccc3c(c2)OCO3)N2CCOCC2)c1 (stereo not drawn) | / | / | 7% | 1% | 2% | /
CC1=C(C#N)C(c2ccc(O)cc2)C2=C(CC(C)(C)CC2=O)N1 (stereo not drawn) | 19% | 12% | -2% | -28% | 1% | -3%
NS(=O)(=O)c1ccc(S(=O)(=O)N2CCN(c3nc(-c4ccccc4)nc4ccccc34)CC2)cc1 | / | / | / | -27% | 2% | /
Cc1ccccc1C(=O)Nc1nnc2n1CCS2 | / | / | 1% | -1% | -5% | /
